From PubChem BioAssay AID488969 (Vanderbilt High Throughput Screening Facility, 2010)
In all, about 110,000 compounds were measured (“z-score”: median about -0.1, highest 2% from about 2 on). This is one part of a sample in which the highest values are shown more often than they occur. The source made the active and inactive calls.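 How the source made its calls: active means z-score in the third read window above 3 or below -3; inactive means the rest.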

Target: Metabotropic glutamate receptor 8 (Rattus norvegicus) (UniProt P70579)
Sequence (P70579 whole entry, looked up): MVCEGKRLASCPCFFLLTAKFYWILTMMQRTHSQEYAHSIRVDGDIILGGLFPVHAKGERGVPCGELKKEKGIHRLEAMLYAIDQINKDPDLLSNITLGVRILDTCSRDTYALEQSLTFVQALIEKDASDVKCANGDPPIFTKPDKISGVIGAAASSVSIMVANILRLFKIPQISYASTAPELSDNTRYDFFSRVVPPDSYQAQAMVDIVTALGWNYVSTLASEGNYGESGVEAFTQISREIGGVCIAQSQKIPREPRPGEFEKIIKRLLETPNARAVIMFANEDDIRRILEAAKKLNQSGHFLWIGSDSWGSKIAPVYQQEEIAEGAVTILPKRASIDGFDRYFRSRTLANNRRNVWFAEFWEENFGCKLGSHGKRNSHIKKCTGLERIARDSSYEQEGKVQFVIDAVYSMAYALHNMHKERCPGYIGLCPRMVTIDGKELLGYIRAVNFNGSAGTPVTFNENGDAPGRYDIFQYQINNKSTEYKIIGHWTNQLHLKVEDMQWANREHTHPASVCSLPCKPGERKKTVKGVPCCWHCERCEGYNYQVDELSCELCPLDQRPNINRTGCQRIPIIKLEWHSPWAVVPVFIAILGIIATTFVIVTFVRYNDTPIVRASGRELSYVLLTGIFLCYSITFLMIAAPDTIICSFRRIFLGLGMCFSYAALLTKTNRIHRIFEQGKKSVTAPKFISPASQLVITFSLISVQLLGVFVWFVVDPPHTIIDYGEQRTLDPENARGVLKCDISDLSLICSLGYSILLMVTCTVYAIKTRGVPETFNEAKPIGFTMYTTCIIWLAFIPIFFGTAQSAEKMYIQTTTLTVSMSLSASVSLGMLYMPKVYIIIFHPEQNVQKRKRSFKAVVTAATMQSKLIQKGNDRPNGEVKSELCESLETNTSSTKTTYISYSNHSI
Assay: rat mGluR8 modulators via GIRK flux, primary screen, cell-based, thallium flux, HTS (AID 488969)
Conditions: HEK293 rat mGluR8, GIRK (G protein-gated inwardly rectifying potassium channel) thallium flux, FluoZin2; at 10 µM; stronger effect = higher value; submaximal glutamate (EC20) added with thallium

SMILES | z-score
CCOc1cc(/C=N\NC(=O)c2ccc(NC(=O)CC)cc2)ccc1OC(=O)c1ccccc1 | -0.103
Cc1cc(C(=O)NNC(=S)NC(C)c2ccccc2)cs1 (configuration not stated) | -0.281
CCOC(=O)C1CCCN(C(=O)CSCc2ccccc2)C1 (configuration not stated) | -1.22
CC1=NN(c2ccccc2)C(=O)C1N=Nc1ccc(N)cc1 (configuration not stated) | -0.073
S=c1[nH]ccn1-c1cccc(Cl)c1 | 2.29
CC(=O)c1nc(N2C(=O)CC(Cc3cc(C)cc(C)c3)C2=O)sc1C (configuration not stated) | 2.19
COc1ccc(C(=O)NCc2cn3ccsc3n2)cc1OC | -0.547
COc1ccc(COC(=O)Nc2cc3c(C(F)(F)F)nn(C)c3s2)cc1 | -0.456
CCN(CC)CCn1c(NC(=O)c2ccc(Cl)cc2)nc2ccccc21 | 4.18 (active)
COc1ccccc1NC(=S)Nc1cccc2cnccc12 | -0.138
Cc1nc(CS(=O)c2ccc(Cl)cc2)cc(NCc2ccc(Cl)cc2Cl)n1 (configuration not stated) | 0.31
O=C1C2C3C=CC(C3)C2C(=O)N1Cc1ccc(CN2C(=O)C3C4C=CC(C4)C3C2=O)cc1 (configuration not stated) | -0.294
Cc1nnc(N2C(=O)C(O)=C(C(=O)c3ccco3)C2c2ccc(C(C)(C)C)cc2)s1 (configuration not stated) | -0.554
COC(=O)CSc1nc2nc(C)cc(C)n2n1 | -0.251
CC(=O)Nc1ccc(NC(=O)Cc2sc(C)nc2-c2ccc(C)cc2)cc1 | -0.345
O=C(Nc1ccc2c(c1)OCCO2)C1CCC1 | 0.045
COc1ccc(C(CCNC(C)c2ccccc2)c2ccc(F)cc2)cc1 (configuration not stated) | 1.71
CCOc1ncccc1C(=O)OCC(=O)N1CC(=O)Nc2ccccc21 | 2.36
COc1ccc2ncc(S(=O)(=O)c3ccccc3)c(N3CCC4(CC3)OCCO4)c2c1 | -0.776
CCCNC(=O)C/C(C)=N/NC(=O)COc1ccc(C)cc1Br | -0.101
CCCN(CC(=O)Nc1cc(Cl)cc(Cl)c1)CC(=O)Nc1ccc(F)c(F)c1F | -0.209
O=C(COc1ccccc1)Nc1ccc2c(c1)Cc1cc(NC(=O)COc3ccccc3)ccc1-2 | -0.155
CC(C)C(=O)NC(C)C(c1cccs1)N1CCN(C)CC1 (configuration not stated) | 0.199
O=C(C1CCN(S(=O)(=O)c2cccc3cccnc23)CC1)N1CCn2c1nc1ccccc12 | -0.522
CCC(CC)C(=O)Nc1ccc(Nc2ccccc2)cc1 | -0.165

SMILES | z-score
CCOC(=O)c1c(-c2ccc(C)o2)csc1NC(=S)NC(=O)N(C)C | 13.6 (active)
CCCC12CN3CCN(CC(C3)/C1=N\NC(=O)c1ccccc1N)C2 | -0.119
CCOC(=O)C/C(C)=N/NC(=O)COc1ccccc1C | 0.0596
CCOC(=O)c1c(C)oc2c1cc(O)c1ccccc12 | -0.493
O=C(OCc1nc2ccccc2s1)C1CCN(S(=O)(=O)c2cccs2)CC1 | 0.023
O=C(Oc1c(Cl)cc(Cl)c2cccnc12)c1cccs1 | 2.7
O=C(NC(=S)Nc1nc2c(ccc3ccccc32)s1)c1cccs1 | 2.78
Cc1cc(C)[n+](-c2ccc(F)cc2)c2[nH]c(=O)[nH]c(=O)c12 | 0.407
CC(=O)Nc1c(C)ccc2nsnc12 | 0.0413
Cc1cccc(-n2cc(-c3ccc([N+](=O)[O-])cc3)[nH]c2=S)c1 | 0.401
C=CCNC(=O)c1ccc(Cl)cc1Cl | 0.206
N#Cc1ccc(N2CCc3ccccc3C2)c([N+](=O)[O-])c1 | 0.175
Fc1ccc(CN2C3=NCCCN3c3ccccc32)cc1 | -0.37
CN(C)c1nc(N)nc(CSc2n[nH]c(-c3ccccc3)n2)n1 | -0.00289
COc1ccc(OC)c(-c2cc(C(=O)Nc3cc(C)on3)no2)c1 | 0.941
c1ccc(-c2nc(-c3ccncc3)no2)cc1 | -0.104
Cc1ccc(-n2nc3c(Cl)nnc(C)c3c2C)cc1 | 0.701
Cc1ccccc1-c1nc(CN2CCCC(C(=O)NCCCN3CCOCC3)C2)c(C)o1 (configuration not stated) | -0.359
O=C(NC(=S)NC1CCCCCCCCCCC1)c1cccnc1 | -0.0629
N#CCCn1cc(/C=N/O)c(-c2ccccc2)n1 | 0.0606
Cc1ccc(OCC(=O)NNC(=O)c2cccnc2)cc1 | 0.0457
CCOc1cccc(C(=O)Nc2cccc(-c3nnc(-c4ccc(C)cc4)o3)c2)c1 | 0.689
O=C(CSc1nnc(-c2ccc(Br)cc2)n1CCc1ccccc1)NC1CCS(=O)(=O)C1 (configuration not stated) | -0.076
O=C(NC(=S)Nn1cnc2c(cnn2-c2ccccc2)c1=O)c1ccc(Cl)cc1 | 0.0584
Cc1ccc(NC(=O)N2CCc3ccccc32)cc1 | 1.99

SMILES | z-score
CSc1nc2ccc(NC(=O)c3nn(C(C)C)c(=O)c4ccccc34)cc2s1 | -0.391
Fc1cccc(F)c1CSc1nc2ccccc2[nH]1 | -0.786
CC(C)=C1SC(N2CCN(c3cccc(C(F)(F)F)c3)CC2)=NC1=O | -0.205
COC(=O)c1cc2ccsc2n1Cc1cc(=O)n2ccccc2n1 | -0.127
CCc1cccc(CC)c1NC(=O)COC(=O)c1cccc(-c2ccc(OC(C)=O)cc2)c1 | -1.91
c1ccc(-c2nnc(-c3ccccc3)c(-c3c[nH]c4ccccc34)n2)cc1 | 0.446
CN1/C(=C/C2CC(=O)N(c3ccc([N+](=O)[O-])cc3)C2=O)C(C)(C)c2ccccc21 (configuration not stated) | -0.329
O=C(N/N=C(/CC(=O)c1cccs1)C(F)(F)F)c1ccc(O)cc1 | -0.828
Cc1onc(-c2c(F)cccc2Cl)c1C(=O)N1C=CC(C(F)(F)F)=NCC1 | -0.013
Cc1ccccc1C(=O)NNC(=S)NC(=O)c1ccccc1 | 3.78 (active)
CCOc1nc(-c2ccc(Cl)cc2Cl)ccc1C#N | -0.211
O=C(c1ccc(CS(=O)(=O)c2ccc(Br)cc2)o1)N1CCN(c2ccccn2)CC1 | -0.169
CCCc1cc(C(N)=S)ccn1 | 2.24
CCn1nnc(NC(=O)COc2cc(C)ccc2C(C)C)n1 | -0.0287
O=C(CSc1nc2c(c(C(F)(F)F)n1)CCc1ccccc1-2)NCc1ccc(F)cc1 | 0.759
Cc1noc(C)c1S(=O)(=O)N1CCCC(C(=O)N2CCC(C)CC2)C1 (configuration not stated) | 1.01
C[N+](C)(C)CCNC(=O)c1c(O)c2c([nH]c1=O)CCCC2 | 0.798
CC(NC(=O)COc1ccccc1-c1ccccc1)c1ccccc1 (configuration not stated) | -0.192
COc1cc2c(cc1NC(=O)C(C)NCc1ccccc1)oc1ccccc12 (configuration not stated) | 0.0909
Cc1ccc(SCCNC(=O)c2ccccc2C)cc1 | -0.0405
Cc1ccc2nc(N3C(=O)C(O)=C(C(=O)c4ccco4)C3c3cccs3)sc2c1 (configuration not stated) | -1.09
COc1ccccc1/C=C/C(=O)NC(=S)N(C)C1CCCCC1 | 4.46 (active)
S=c1[nH]nc(CSCc2ccc(Cl)cc2Cl)n1-c1ccccc1 | 15.5 (active)
CCOC(=O)c1ccc(NC(=S)N2CCN(Cc3ccccc3)CC2)cc1 | -0.2
O=C(COc1c(Br)cc(Br)c2cccnc12)N1CCc2ccccc2C1 | 3.14 (active)

SMILES | z-score
COc1ccc(CCNC(=O)C2CCCN(Cc3nc(-c4cccc(Cl)c4)oc3C)C2)cc1OC (configuration not stated) | 1.07
Cc1cc(C(=O)N/N=C/c2ccc(-c3ccccc3Cl)o2)n[nH]1 | -0.496
Cc1nnc(N/N=C/c2cc([N+](=O)[O-])c(N3CCC(C)CC3)cc2N2CCC(C)CC2)n1N | 2.68
O=C(COC(=O)CCc1nc2ccccc2s1)Nc1ncc(Cl)cc1Cl | -0.33
Cc1cc(NC(=O)c2ccoc2C)no1 | -0.105
Cc1ccc2c(c1)NC(=O)C(CC(=O)NCCCN1CCCC1)O2 (configuration not stated) | 0.515
CCOc1ccc(N2C(=O)CC(N3CCc4ccccc43)C2=O)cc1 (configuration not stated) | 1.67
CCCCCn1c(=N)n(CC(O)COc2ccccc2OC)c2ccccc21 (configuration not stated) | -1.11
Cc1ccc(C(=O)NNC(=S)NC(=O)c2ccc(Cl)cc2Cl)cc1 | 2.02
CCN(CC)C(=S)SCC(=O)Nc1nc(=O)c2ccccc2s1 | 5.2 (active)
Fc1cc(F)c2nc(Nc3nc4cc5c(cc4s3)OCO5)sc2c1 | 1.9
O=C(Cn1cc2c(n1)CCCCC2)Nc1c(F)c(F)cc(F)c1F | 0.762
CCN(CC(O)COc1ccc(OCC(O)CN(CC)C2CCCCC2)cc1)C1CCCCC1 (configuration not stated) | 2.32
CCCN1CCN(C(=S)Nc2ccccc2C(F)(F)F)CC1 | 2.17
COc1ccc(/C=N\N=C2/SC(CC(=O)O)C(=O)N2c2ccc(O)cc2)cc1OC (configuration not stated) | -0.0449
COc1ccc(N(CC(O)CN2C(=O)NC(C)(C)C2=O)S(=O)(=O)c2ccccc2)cc1 (configuration not stated) | -0.294
CCOc1ccc2c(c1)c(C(C)=O)c(C)n2-c1ccccc1 | -1.1
COc1ccc(NC(=O)c2ccc3snnc3c2)cc1 | -0.112
Cc1cccc(N(C(=O)c2csnn2)C(C(=O)NC(C)(C)C)c2ccncc2)c1 (configuration not stated) | -0.134
COc1ccc(COC(=O)NNC(=O)c2ccccc2Cl)cc1 | 0.289
COc1ccc(CNC(=O)Cc2csc(Nc3nc(=S)[nH]c4ccccc34)n2)cc1 | 8.83 (active)
Cc1c(Cl)cccc1-n1ccnc1SCC(=O)O | -0.317
Cc1cc(C)c2nc(NC(=O)c3cc(C)on3)sc2c1 | 12 (active)
O=C(O)C1C2C=CC(C2)C1C(=O)NCCc1ccccc1 (configuration not stated) | -0.122
COCCSc1nnc(-c2cccc(C#N)c2)n1C | 2.31

SMILES | z-score
Cc1cccnc1NC(=S)NC(=O)c1cncc(Br)c1 | -0.14
CN(NC(=O)Nc1ccc(Cl)cc1)c1ncc(C(F)(F)F)cc1Cl | 0.137
Cc1cccc(N=C2NC(=O)CS2)c1 | 0.297
CC(=O)Nc1c(-c2ccccc2)nc2ncccn12 | 2.69
C=C(C)C1CC=C(C)/C(=N/NC(=O)COc2ccccc2C)C1 (configuration not stated) | 1
Cc1cc(N2CCN(c3nc(N4CCOCC4)nc4ccccc34)CC2)c2ccccc2n1 | 0.213
CN(Cc1ccccc1)c1ccc(N2C(=O)CCCC2=O)cc1[N+](=O)[O-] | -0.202
Cc1ccccc1C(=O)N/N=C/c1ccc([N+](=O)[O-])s1 | 2.95
O=C(NCc1nc2ccccc2[nH]1)c1cccc(S(=O)(=O)N2CCCC2)c1 | 2.4
CC1(C)CC(=O)C2=C(C1)Nc1cc3c(cc1C2c1ccc2c(c1)OCO2)OCO3 (configuration not stated) | -0.639
CCn1c(SCC(=O)Nc2nnc(C)s2)nnc1-c1ccco1 | -0.0211
CC1(C)CC(=O)C2=C(C1)N(Cc1ccco1)C(=O)C2(NC(=O)c1ccc(Cl)cc1Cl)C(F)(F)F (configuration not stated) | -0.289
CN=c1scc(-c2cccs2)n1/N=C/c1ccc(O)c(O)c1O | 3.01 (active)
O=C(O)CCCSCC(=O)Nc1ccccc1 | 0.633
CC12CCC(C(=O)N(CSC(=S)N/N=C\c3ccccc3Cl)C1=O)C2(C)C (configuration not stated) | 16.2 (active)
O=C(COC(=O)c1cccnc1)Nc1ccccc1 | 0.274
COc1ccc(CCn2nnnc2C(c2ccc(C)cc2)N2CCN(C)CC2)cc1OC (configuration not stated) | 0.0408
COc1ccc(OC)c(C(=O)CSc2nccc(-c3ccc(Br)cc3)n2)c1 | -0.268
COc1ccc(CNC(=O)C2CCCN(c3nc4ccccc4o3)C2)c(OC)c1 (configuration not stated) | 0.18
Nc1[nH]ncc1N=Nc1ccc(Cl)cc1 | -0.104
Nc1nc(CN2CCN(Cc3ccccc3)CC2)nc(Nc2ccccc2)n1 | 0.26
CCOC(=O)C1CCCN(C(=O)c2cc(=O)c3ccccc3o2)C1 (configuration not stated) | 2.91
